Test systems include SK-MEL-2 melanoma; SN12C renal; UO-31 renal; TK-10 renal; ACHN renal; CAKI-1 renal; A498 renal; CCRF-CEM leukemia; MOLT-4 leukemia.
What all share (assay): NCI-60 one-dose screen, 48 h (100 = growth as untreated, 0 = no growth, -100 = all killed)
What all share (conditions): 10 µM

The source of these data is PubChem BioAssay (NCI).

The panel holds about 83,000 compounds, 20% with a hit somewhere; the sample as a whole holds those more often.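 A percent growth of 40 corresponds to 60% growth inhibition; 0 means no net growth; -100 means all cells died. Active threshold: below 10.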 A number with no mark means an inactive call. Activity calls are given as the source filed them.

For `O=S(=O)(NCl)c1ccccc1`, the growth in the assay on SK-MEL-2 melanoma is 109%; in the assay with SN12C renal, 106%; in the assay with UO-31 renal it was 83.1%; in the assay on TK-10 renal it was 96.2%; in the assay with ACHN renal, 105%; in the assay with CAKI-1 renal it was 94.7%. Also, the growth in the assay with A498 renal is 97.5%; in the assay on CCRF-CEM leukemia, 92.5%; with MOLT-4 leukemia it was 98.3%.

`C[n+]1c(/C=C/c2c[nH]c3ccccc23)ccc2ccccc21`: the growth in the assay on SK-MEL-2 melanoma is 83.9%; in the assay with SN12C renal, 64.4%; in the assay on UO-31 renal, 60.5%; with TK-10 renal, 89.6%; in the assay on ACHN renal, 77.1%; in the assay with CAKI-1 renal, 88.8%. The growth in the assay with A498 renal is 54.5%; with CCRF-CEM leukemia, 43.4%; in the assay with MOLT-4 leukemia, 9.37% (active).

`CC(=O)CS(C)(=O)=O`: the growth in the assay with SK-MEL-2 melanoma was 103%; in the assay with SN12C renal it was 105%; in the assay with UO-31 renal, 92.4%; in the assay with TK-10 renal it was 103%; in the assay on ACHN renal, 106%; in the assay on CAKI-1 renal it was 101%. Further, the growth was 98.8% in the assay with A498 renal and 106% in the assay on MOLT-4 leukemia.

On to `Cc1cc2cc3c(=O)[nH]c(=O)cc-3n(CC(O)C(O)C(O)CO)c2cc1C` (centres undefined), for which the growth was 120% with SK-MEL-2 melanoma; 113% in the assay on SN12C renal; 99.2% with UO-31 renal; 125% with TK-10 renal; 87.9% in the assay on CAKI-1 renal; 109% with A498 renal. Besides, the figures for the growth in the assay on CCRF-CEM leukemia and in the assay with MOLT-4 leukemia were 105% and 99.8%, respectively.

As to `COc1cc(C2C=C(c3ccc(Cl)c(Cl)c3)N=C3SC(C)=CN32)cc(OC)c1OC` (centres undefined), the growth is 83.4% in the assay on SK-MEL-2 melanoma; 92.3% in the assay with SN12C renal; 55.2% with UO-31 renal; 94.7% with TK-10 renal; 67.3% with CAKI-1 renal; 74% in the assay with A498 renal. The growth was 36.7% with CCRF-CEM leukemia and 46.2% in the assay on MOLT-4 leukemia.

As for `COc1cccc(C2(C)Nc3ccccc3-c3nc4ccccc4n32)c1` (centres undefined), the growth is 105% in the assay on SK-MEL-2 melanoma; 100% in the assay on SN12C renal; 94.2% with UO-31 renal; 106% in the assay on TK-10 renal; 99.8% in the assay with CAKI-1 renal; 95.6% in the assay with A498 renal. Also, the growth in the assay with CCRF-CEM leukemia was 99.1%; in the assay with MOLT-4 leukemia, 84.5%.

With `O=C(O)c1ccc(CNc2ccc(C(=O)CCl)cc2)cc1`, the growth was 96.6% in the assay with SK-MEL-2 melanoma; 99.3% in the assay on SN12C renal; 106% in the assay on UO-31 renal; 104% in the assay on TK-10 renal; 99.3% in the assay on ACHN renal; 86.7% in the assay with CAKI-1 renal. The growth in the assay on A498 renal was 61.4%; with CCRF-CEM leukemia, 48.7%; with MOLT-4 leukemia, 87.9%.

With `CCCCC(=O)N(c1ccc(Nc2c3ccccc3nc3cc([N+](=O)[O-])ccc23)cc1)S(C)(=O)=O`, the growth with SK-MEL-2 melanoma is 109%; in the assay on SN12C renal, 69.3%; in the assay with UO-31 renal, 36.7%; in the assay with TK-10 renal it was 95.8%; in the assay with ACHN renal, 43.1%; with CAKI-1 renal, 59.9%. Further, the growth is 78.8% with A498 renal, 33.2% in the assay with CCRF-CEM leukemia and 22.8% in the assay with MOLT-4 leukemia.

In the case of `Oc1cc(O)c(Br)cc1Br`, the growth in the assay on SK-MEL-2 melanoma was 96.6%; with SN12C renal, 101%; in the assay with UO-31 renal it was 85.2%; with TK-10 renal, 94.3%; in the assay on ACHN renal it was 103%; in the assay on CAKI-1 renal it was 95.9%. For the same molecule, the growth is 96.7% in the assay with A498 renal and 93.1% in the assay on MOLT-4 leukemia.

Take `N#Cc1ncc(-c2cc(F)ccc2F)c(NC2CCCCCC2)n1`: the growth in the assay on SK-MEL-2 melanoma was 74.9%; with SN12C renal, 80.8%; in the assay with UO-31 renal, 81.5%; in the assay on TK-10 renal, 101%; in the assay on ACHN renal it was 88.8%; with CAKI-1 renal it was 88.2%. The growth in the assay with A498 renal was 58.2%; with CCRF-CEM leukemia it was 81.3%; with MOLT-4 leukemia, 79.4%.

For the molecule `COc1ccc(-c2oncc2-c2cc(OC)c3c(c2)OCO3)cc1`, the growth with SK-MEL-2 melanoma was -1.77% (active); in the assay on SN12C renal, 35.9%; with UO-31 renal, 39.8%; in the assay on TK-10 renal it was 48.2%; in the assay with CAKI-1 renal, 22.9%; in the assay on A498 renal, 7.82% (active). In addition, the results for the growth with CCRF-CEM leukemia and in the assay on MOLT-4 leukemia were 16% and 22.4%, respectively.

As for `CCOC(=O)CNC(=O)Nc1ccc(Oc2ccc(NC(=O)NCC(=O)OCC)cc2)cc1`, the growth with SK-MEL-2 melanoma was 115%; in the assay on SN12C renal, 94.7%; in the assay with UO-31 renal, 83.2%; in the assay on TK-10 renal it was 114%; in the assay on ACHN renal, 102%; in the assay on CAKI-1 renal, 95.1%. For the same molecule, the growth in the assay on A498 renal is 95.7%; with MOLT-4 leukemia it was 107%.

On to `COc1ccc2c(=O)cc(C(Cl)(Cl)Cl)oc2c1`, for which the growth in the assay on SK-MEL-2 melanoma was -75.2% (active); in the assay on SN12C renal, 2.57% (active); in the assay with UO-31 renal, -19.3% (active); in the assay on TK-10 renal, -20.4% (active); in the assay on ACHN renal it was 10.6%; in the assay with CAKI-1 renal, -14.5% (active). Moreover, the growth was -68.5% (active) in the assay on A498 renal, -21.2% (active) with CCRF-CEM leukemia and -23.9% (active) with MOLT-4 leukemia.

As for `COc1cc(-c2c(C#N)c(N)n3c(nc4ccccc43)c2C#N)cc(Br)c1OC`, the growth with SK-MEL-2 melanoma was 76.7%; with SN12C renal, 40.1%; with UO-31 renal it was 17.5%; in the assay with TK-10 renal it was 11.1%; in the assay with ACHN renal it was 50.1%; with CAKI-1 renal, 69.1%. The growth in the assay on A498 renal was 67.1%; in the assay with MOLT-4 leukemia, 43.3%.

For the molecule `CCCCCCCCCCCCCCCCCBr`, the growth in the assay on SK-MEL-2 melanoma is 108%; in the assay with SN12C renal, 98.9%; with UO-31 renal, 91.4%; in the assay with TK-10 renal, 108%; in the assay on CAKI-1 renal it was 97.2%; in the assay on A498 renal it was 64.1%. In addition, the growth with CCRF-CEM leukemia was 94.4%; in the assay with MOLT-4 leukemia, 96%.

Take `CC(C)/C(=N/O)c1ccccc1`: the growth with SK-MEL-2 melanoma is 101%; in the assay on SN12C renal, 102%; in the assay on UO-31 renal it was 93.8%; in the assay with TK-10 renal, 104%; in the assay on CAKI-1 renal it was 107%; in the assay on A498 renal, 113%. Also, the growth in the assay with CCRF-CEM leukemia was 103%; with MOLT-4 leukemia it was 94%.
